This is part of a sample that, as a whole, favours compounds with a hit. Of some 83,000 tested, about 20% had one in any assay.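 Cells were grown in 96-well plates and exposed to the test compound at a single concentration for 48 hours; results are reported as percent growth, with values below 10 considered active.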 Values without a mark were called inactive. Activity calls are given as the source filed them.
tested on: NCI-H23 lung; test: NCI-60 one-dose screen, 48 h (100 = growth as untreated, 0 = no growth, -100 = all killed); settings: 10 µM unless noted
Description: Growth inhibition of the NCI-H23 human Non-Small Cell Lung tumor cell line is measured as a screen for anti-cancer activity. Cells are grown in 96 well plates and exposed to the test compound for 48 hours. Compounds are tested at a single concentration, which is 10^-5 M for most compounds. The reported endpoint is percent growth (GI% or GIPRCNT), where numbers from 0 - 100% represent growth inhibition, and numbers from -100% - 0 represent cell death. For example, a value of 40 represents 60% growth inhibition. A value of 0 means no net growth occurred over the course of the experiment. A value of -40 indicates 40% of cells at the beginning of the experiment died by the end of the experiment. A value of -100 means all cells are dead at the end of the experiment.
NCI-60 Human Tumor Cell Lines Screen was performed using the standard one-dose NCI protocol, which is described in more detail at https://dtp.cancer.gov/discovery_development/nci-60/default.htm.
Compounds with GIPRCNT values below 10 were considered active. Activity score was based on GIPRCNT using the following formula: […]
Score is 0 for GIPRCNT values of 100 or above, 50 for GIPRCNT values of 0, and 100 for GIPRCNT values of -100.

Q: `COc1cccc(/C=N/NC(=O)c2ccccc2Nc2ccnc(C(F)(F)F)c2)c1O` was tested. Which growth did it give?
A: 30.8%

Q: For `O=C(COc1cccc(/C=C2\COc3ccc(Cl)cc3C2=O)c1)c1ccc(Cl)cc1`, which growth is on record?
A: 86.1%

Q: For `Cn1c(NCCc2ccc(O)c(O)c2)nc2c1c(=O)n(Cc1ccc(Cl)c(Cl)c1)c(=O)n2C`, which growth is on record?
A: 91.5%

Q: With `O=C1c2ccccc2C(=O)c2c1ccc1[nH]c(-c3cccs3)nc21` as the compound, how does the growth read?
A: 84.5%

Q: With `NC(=NCCCOc1ccc(Cl)cc1)Nc1ccc(Cl)cc1` as the compound, how does the growth read?
A: 23.4%

Q: With `O=C(N(c1ccccc1)c1ccccc1)n1ccc2nc(Cl)nc(Cl)c21` as the compound, how does the growth read?
A: 60.8%

Q: With `CCCN1CCN(c2ccc3nc(-c4ccc5nc(-c6ccc(OCC)cc6)[nH]c5c4)[nH]c3c2)CC1` as the compound, how does the growth read?
A: 19.5%

Q: Which growth does the source give for `O=C(Nc1ccccc1Cl)c1ccc(NC2=C(Cl)C(=O)N(C3CCCCC3)C2=O)cc1` here?
A: -24.1% [30 µM] (active)

Q: For `O=C(CN1CCCCC1)Nc1ccc2oc(=O)ccc2c1`, which growth is on record?
A: 97.5%

Q: How did the growth turn out when `Cc1cc(C)nc(SC2=C(Nc3cccc(Cl)c3C)C(=O)N(Cc3ccccc3)C2=O)n1` was run?
A: 58.9% [30 µM]

Q: With `CCCCn1cnc2c(Sc3c([N+](=O)[O-])ncn3C)nc(N)nc21` as the compound, how does the growth read?
A: 110%

Q: Which growth does the source give for `CN1CCN(c2ccc(Nc3c4ccccc4nc4ccccc34)cc2)CC1` here?
A: 105%

Q: `O=C(Cc1ccccc1Nc1c(Cl)cccc1Cl)NN1C(=O)/C(=C/c2ccc(Br)cc2)SC1=S` was tested. Which growth did it give?
A: 97.5%

Q: How did the growth turn out when `CCCc1cc(=O)n2c(C(=O)Nc3cccc(C(=O)OCC)c3)c(C(=O)Nc3ccc(F)cc3)sc2n1` was run?
A: 79.8% [30 µM]

Q: Which growth does the source give for `COc1cccc2c1C(=O)c1c(O)c3c(c(O)c1C2=O)C[C@](O)(C(=O)CO)C[C@H]3O[C@@H]1C[C@@H](NC(=O)CCCCCN(C)C2(c3ccc(F)cc3)CC3CCC2C3)[C@H](O)[C@@H](C)O1` (stereo not given in full) here?
A: 40.8%

Q: With `COc1cc2nc(N3CCCC3)nc(NCc3ccccc3)c2cc1OC` as the compound, how does the growth read?
A: 82.3%

Q: How did the growth turn out when `COc1ccc2[nH]cc(-c3noc(C(=O)c4cn(C)c5ccc(F)cc45)n3)c2c1` was run?
A: 90.2%

Q: `COC(=O)[C@]12CCC(C)(C)C[C@H]1[C@H]1C(=O)C[C@@H]3[C@@]4(C)c5c([nH]c6ccccc6c5=O)C(C)(C)[C@@H]4CC[C@@]3(C)[C@]1(C)CC2` was tested. Which growth did it give?
A: 65.8%

Q: `CSc1nc(NCCO)c(C#N)c(-c2cccc([N+](=O)[O-])c2)n1` was tested. Which growth did it give?
A: 99.5%

Q: With `C=CC(COC(c1ccccc1)(c1ccccc1)c1ccccc1)N(CC)CC` (stereo not given) as the compound, how does the growth read?
A: 65.2%

Q: With `COc1cc2nc(N3CCCC3)nc(NCC3CCCCC3)c2cc1OC` as the compound, how does the growth read?
A: 57.3%

Q: How did the growth turn out when `Oc1cccc(-c2nc(N3CCOCC3)c3c4c(sc3n2)CCCC4)c1` was run?
A: 56.3%

Q: With `CC(C)(O)c1cn(CCCCN2C(=O)C(=O)c3ccccc32)nn1` as the compound, how does the growth read?
A: 95.8%

Q: How did the growth turn out when `CCNc1ncnc2c1cnn2C1CCCO1` (stereo not given) was run?
A: 118%

Q: For `COc1cccc(-c2nc3sccn3c2-c2ccnc(NCCNS(=O)(=O)c3ccc(F)cc3)c2)c1`, which growth is on record?
A: 27.2%

Q: With `O=[N+]([O-])c1ccc2c(c1)Cc1cc(F)ccc1-2` as the compound, how does the growth read?
A: 105%

Q: How did the growth turn out when `CC(=O)O[C@H]1[C@@H]2OC(=O)C(CSc3ccccc3)[C@@H]2C[C@H]2O[C@]2(C)CC/C=C(\C)CCC[C@@H]1C` (stereo not given in full) was run?
A: 53.1%

Q: Which growth does the source give for `Clc1ccc2c(NCCNc3nc(N4CCOCC4)nc4ccccc34)ccnc2c1` here?
A: 44%

Q: How did the growth turn out when `C=C(C)C(=O)Nc1ccc(NC(C)C)cc1` was run?
A: 113%

Q: With `C=C1c2nc3ccccc3n2C=C(c2ccc(Cl)cc2)N1Cc1ccc(OC)cc1` as the compound, how does the growth read?
A: 54.2%

Q: Which growth does the source give for `C[n+]1ccccc1/C=C/c1ccc2cccc(O)c2n1` here?
A: 103%

Q: `C#Cc1cccc(NC(=O)c2ccccc2NC(=O)CCl)c1` was tested. Which growth did it give?
A: 64.4% [8.25 µM]

Q: For `COc1ccc(/C=C/c2nc3ccccc3nc2/C=C/c2ccc(OC)cc2)cc1`, which growth is on record?
A: 93.5%

Q: `N#Cc1c(-c2ccc(Cl)cc2)nc(N/N=C/c2cccc(Br)c2)nc1N1CCOCC1` was tested. Which growth did it give?
A: 98.3%

Q: How did the growth turn out when `O=C(COc1cccc(/C=C2\CSc3ccccc3C2=O)c1)Nc1nccs1` was run?
A: 19.7%

Q: Which growth does the source give for `NC(=O)c1cc(Cl)ccc1NC(=O)/C=C/c1ccccc1` here?
A: 60.3%

Q: For `CCCCCC(=O)Oc1ccc(/C(=C(\C)c2ccc(OC)cc2)c2ccc(OCCN3CCCCC3)cc2)cc1`, which growth is on record?
A: 67.1%

Q: `COc1ccc(-c2nc3cc(C(=O)Nc4cc(OC)c(OC)c(OC)c4)ccc3n2C2CCCCC2)cc1` was tested. Which growth did it give?
A: 93.6%

Q: For `CC(C)c1c(C(=O)c2ccccc2)c(-c2ccccc2)c(-c2ccc(F)cc2)n1CC[C@@H](O)C[C@@H](O)CC(=O)O`, which growth is on record?
A: 56.8%

Q: `Cc1nn(-c2ccc(F)cc2)c2ncnc(Oc3ccc(NC(=O)Nc4ccc(Cl)c(C(F)(F)F)c4)cc3)c12` was tested. Which growth did it give?
A: 96.7%
